Screening results: PubChem BioAssay, National Center for Advancing Translational Sciences (NCATS)
Pf growth 48h = Primary qHTS for delayed death inhibitors of the malarial parasite plastid, 48 hour incubation. 310,000 tested, 5.9% active. AID 504832, 2011. P. falciparum luciferase growth in erythrocytes, 48 h. Potency, µM (highest dose often 28.7 µM), hits mostly inhibitors; active means well fitted inhibition curve with a large enough effect; inconclusive means small, poorly fitted or top-dose-only effect, or another doubt; inactive means no such curve, though single readings can be large or run the other way
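First compound was added to culture medium, then infected red cells at 0.1% parasitemia and 2% hematocrit (final). After incubation at 37 C under 5% CO2, luciferase detection reagent was dispensed and light output recorded.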
SARS PLpro yeast = qHTS of Yeast-based Assay for SARS-CoV PLP; AID 485353, 2010; S. cerevisiae expressing SARS-CoV PLpro, growth rescue; Potency, µM (highest dose often 32.9 µM), usual class: activators; 330,000 tested, 0.19% active; further: nearly all actives have a fitted effect of over 55% in size
NS1 inh = qHTS Assay for Inhibitors of Influenza NS1 Protein Function; Potency, µM (doses to about 46.1 µM); 270,000 tested, 0.4% active; further: actives are rising curves; nearly all actives have a fitted effect of over 50% in size
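Growth recovery, yeast-based: influenza A NS1 expressed in S. cerevisiae causes slow growth, and suppressors are detected by OD600. The parent strain without NS1 is used as positive control.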
Pf growth 96h = Primary qHTS for delayed death inhibitors of the malarial parasite plastid, 96 hour incubation; P. falciparum luciferase reporter growth, 96 h; Potency, µM (top dose mostly 28.7 µM), most hits filed as inhibitors; 320,000 tested, 6.9% active; active means well fitted inhibition curve with a large enough effect; inconclusive means small, poorly fitted or top-dose-only effect, or another doubt; inactive means no such curve, though single readings can be large or run the other way
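Two-generation exposure (96 h) targets delayed-death phenotype. Reporter parasites carrying integrated firefly luciferase, in red cells at 2% hematocrit and 0.05% parasitemia final, kept at 37 C, 5% CO2; luminescence loss indicates inhibition.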
Large screens that a line does not name were inactive. Compounds with a hit are over-represented: about 10% of the library has one in this group of screens. Unless noted, the call rests on the fitted dose curve.

COC(=O)C1=C(C)N(Cc2ccccc2)C(=NCc2cc(OC)c(OC)c(OC)c2)N[C@H]1c1cccc(F)c1	Pf growth 48h 10µM, Pf growth 96h 10µM
COc1cccc(NC(=O)CN(C)C(=O)c2cccnc2Sc2ccc(C)c(C)c2)c1	Pf growth 48h inconclusive (no result: SARS PLpro yeast, NS1 inh)
CCCCOC(=O)Nc1ccc(C(=O)OCCC)cc1	none
CN(C1CCCCC1)S(=O)(=O)c1cccc2nsnc12	Pf growth 96h inconclusive
CCOC(=O)C1=C(COC(=O)COc2cc(C)ccc2C)NC(=O)NC1C (configuration not stated)	Pf growth 48h inconclusive (no result: NS1 inh)
C[C@@H](NC(=O)[C@@H]1Cc2ccccc2CN1)C(=O)NCc1ccco1	none
NC(=O)CSc1nc2cc3c(cc2c(=O)n1CCCC(=O)NCc1ccc2c(c1)OCO2)OCO3	Pf growth 96h inconclusive
CCC1CCC(C(=O)NC(C(=O)Nc2ccc3c(c2)OCCO3)C(C)C)CC1 (configuration not stated)	Pf growth 96h 9.3µM (no result: Pf growth 48h)
O=C1CN(C(=O)COc2ccccc2Cl)c2ccccc2N1	Pf growth 48h inconclusive, Pf growth 96h inconclusive (no result: NS1 inh)
O=C(C1CCN(S(=O)(=O)c2ccc(F)cc2)CC1)N1CCOCC1	NS1 inh inconclusive, Pf growth 96h 7.38µM
C#CCOCCOCCOCCNc1nc(N2CCN(C(=O)CCCCCCCCCCNC(=O)[C@H]([C@@H](C)CC)n3cc(CCCCCN)nn3)CC2)nc(N2CCN(C(=O)CCCCCCCCCCNC(=O)[C@H]([C@@H](C)CC)n3cc(CCCCN=C(N)N)nn3)CC2)n1	Pf growth 48h inconclusive, Pf growth 96h 2.94µM (no result: NS1 inh)
CCN(C(=O)Cn1nnc(-c2ccccc2)n1)C1CCS(=O)(=O)C1 (configuration not stated)	none (no result: NS1 inh)
O=C(CCc1c[nH]c2ccccc12)NC(Cc1ccccc1)C(=O)O (configuration not stated)	none
CCN(CC(=O)Nc1ccc(NC(C)=O)cc1)C(=O)c1cccc(S(=O)(=O)N2CCc3ccccc3C2)c1	Pf growth 96h inconclusive (no result: NS1 inh)
Cc1cccc(CSc2nnc3c(n2)[nH]c2ccccc23)c1	Pf growth 48h 1.47µM, Pf growth 96h 1.85µM
O=C(c1cccc(S(=O)(=O)N2CCc3ccccc32)c1)N1CCc2ccccc2C1	none (no result: NS1 inh)
CCCNC(=O)c1ccc(S(=O)(=O)c2ccc(OC)cc2)c([N+](=O)[O-])c1	Pf growth 48h 11.7µM
CN(C)C(=O)CCc1ccc2c3c([nH]c2c1)[C@]1(CCc2ccccc2)[C@@H](C(=O)N2CCCCC2)C[C@H](CC(=O)NC(C)(C)C)C(=O)N1CC3	none (no result: Pf growth 48h, NS1 inh, Pf growth 96h)
COc1ccccc1/C=C(/NC(=O)c1ccc(Cl)cc1Cl)C(=O)O	Pf growth 96h 8.3µM
CN(CC(=O)Nc1ccc(Cl)cc1)C(=O)Cn1[nH]c(=O)c2ccccc2c1=O	Pf growth 48h inconclusive (no result: NS1 inh)
COC(=O)c1ccc(N2NC(=O)/C(=C/c3cc(OC)c(OC)c(OC)c3)C2=O)cc1	Pf growth 48h inconclusive
Cc1c(N(C)C(=O)C2CCCN2S(=O)(=O)c2ccccc2)c(=O)n(-c2ccccc2)n1C (configuration not stated)	Pf growth 96h 2.3µM
Cc1cc2ccccn2c1C(C[N+](=O)[O-])c1ccc(N(C)C)cc1 (configuration not stated)	Pf growth 48h inconclusive, NS1 inh inconclusive, Pf growth 96h inconclusive
CC[C@@H]1C/C=C\Cc2ccccc2[C@@H](C(=O)C[C@@H](O)CC(C)=O)OC1=O	none (no result: Pf growth 48h, NS1 inh, Pf growth 96h)
COc1ccccc1NC(=O)CSCC(=O)N1c2ccccc2CCc2ccccc21	Pf growth 48h inconclusive, Pf growth 96h 5.9µM
CC1CCCN(S(=O)(=O)c2cc(C(=O)NCc3ccco3)ccc2Cl)C1 (configuration not stated)	none (no result: Pf growth 48h, NS1 inh, Pf growth 96h)
COC(=O)c1cc(C(C)=O)c(C)[nH]c1=O	Pf growth 96h 5.22µM
CS(=O)(=O)N(CC(=O)N1CCN(c2ccccc2F)CC1)c1cc(C(F)(F)F)ccc1Cl	Pf growth 96h 10µM (no result: Pf growth 48h)
O=C(CN1CCCC1)Nc1ccc(-c2nc3cc(NC(=O)CN4CCCC4)ccc3o2)cc1	Pf growth 48h 2.33µM, Pf growth 96h inconclusive
Cc1ccc(NC(=O)CN(C)C(=O)c2cc(-c3ccco3)nc3ccccc23)cc1	Pf growth 48h 10µM, Pf growth 96h inconclusive (no result: NS1 inh)
CCCC1S/C(=N/N=C/c2ccc(OC)cc2)N(Cc2ccc(OC)cc2)C1=O (configuration not stated)	Pf growth 48h inconclusive, Pf growth 96h 10.4µM
CN(C)c1nc(SCCOC(=O)c2ccccc2)nc(N(C)C)n1	none (no result: Pf growth 96h)
CCOC(=O)c1oc2ccc(S(=O)(=O)N3CCOCC3)cc2c1C	Pf growth 96h 1.85µM
COc1ccc(C(=O)/C=C/C(=O)N(Cc2ccccc2OC)C(C(=O)NC2CCCCC2)c2ccncc2)c(O)c1 (configuration not stated)	Pf growth 48h 12µM
COc1ccc(NC(=O)c2cc(-c3ccc(OC)c(OC)c3)nc3ccccc23)c(OC)c1	Pf growth 48h inconclusive, Pf growth 96h 10µM
CC(C)CN(C(=O)COC(=O)C12CC3CC(CC(Cl)(C3)C1)C2)c1c(N)n(Cc2ccccc2)c(=O)[nH]c1=O	Pf growth 48h 4.65µM, Pf growth 96h inconclusive (no result: NS1 inh)
Cc1ccc2nc(/C(C#N)=C\c3ccc(Oc4ccc([N+](=O)[O-])cn4)cc3)[nH]c2c1	Pf growth 48h 9.3µM, Pf growth 96h inconclusive
Cc1ccc(NC(=O)CN(C)C(=O)c2cccnc2Nc2cccc(C(F)(F)F)c2)cc1	Pf growth 48h inconclusive, Pf growth 96h 9.3µM
C=CCn1c(SC(C)C(=O)NCc2ccc3c(c2)OCO3)nc2scc(-c3ccccc3)c2c1=O (configuration not stated)	Pf growth 48h inconclusive, Pf growth 96h 6.6µM
Cc1ccc(NC(=O)NCCN2CCCCC2)cc1C	Pf growth 96h 17µM
Cc1cc(SCc2cc(=O)[nH]c3ccccc23)nc2ccccc12	Pf growth 48h 1.5µM, Pf growth 96h inconclusive
Cc1ccc(C)c(S(=O)(=O)N2CCCCC2CCNC(=O)C(=O)NCc2ccccc2)c1 (configuration not stated)	Pf growth 48h inconclusive, Pf growth 96h inconclusive (no result: NS1 inh)
CCCCNC(=O)CC1N=C2c3ccccc3N=C(SCC(=O)Nc3ccc(OC)cc3)N2C1=O (configuration not stated)	Pf growth 48h inconclusive, Pf growth 96h 10.4µM
CCCn1c(CC)nc([N+](=O)[O-])c1Sc1ccc(C)cc1	Pf growth 48h inconclusive, Pf growth 96h 10µM
Cc1oc2cc3oc(=O)c(CCC(=O)NCCCN4CCOCC4)c(C)c3cc2c1C	Pf growth 96h inconclusive
CC(C)c1ccc(CNn2cnnc2)cc1	Pf growth 96h inconclusive
CNS(=O)(=O)c1ccccc1C(=N)c1ccccc1	none (no result: Pf growth 48h, SARS PLpro yeast, Pf growth 96h)
COc1cc(-c2nnc(COC(=O)CSc3cc(C)c4ccccc4n3)o2)cc(OC)c1OC	Pf growth 48h inconclusive
Cc1c(C(=O)OCC(=O)NC2CC2)oc2ccc(Br)cc12	none (no result: NS1 inh)
COc1ccccc1C(=O)CN1C(=O)NC2(CCCc3ccccc32)C1=O (configuration not stated)	none (no result: Pf growth 48h, NS1 inh, Pf growth 96h)
Cc1ccc2c(c1)nc(NCCCO)n2C	none (no result: Pf growth 96h)
Cc1ncc(CO)c(/C=N/NC(=O)c2ccc(Br)cc2)c1O	Pf growth 48h inconclusive, SARS PLpro yeast inconclusive, Pf growth 96h inconclusive
Cc1ccc(S(=O)(=O)Nc2nc3ccc(S(C)(=O)=O)cc3s2)cc1	Pf growth 96h 11.7µM
C=CCn1c(SCc2c(C)noc2C)nc2sc(C)c(C)c2c1=O	Pf growth 96h 9.3µM (no result: Pf growth 48h)
CNC(=S)NNC(=O)c1sccc1OCc1cccc(C(F)(F)F)c1	Pf growth 48h inconclusive, Pf growth 96h 13µM
CCOC(=O)C1=C(C)NC(=O)NC1c1ccc2c(c1)OCO2 (configuration not stated)	none
O=C(COc1ccccc1)Nc1nnc(-c2ccc(F)cc2)o1	Pf growth 96h 11.7µM
CC(C)NC(NC(=O)/C=C/c1ccccc1)C(Cl)(Cl)Cl (configuration not stated)	Pf growth 96h 1µM
COC(=O)C1=C(C)NC(C)=C(C(=O)OC)C1C(=O)OCC(=O)c1ccc(Br)cc1	none (no result: NS1 inh)
